IEC-6 tox – kills IEC-6 intestinal cells in KLF5 counter-screen. inhibition, % at 5 µM. AID 1825. 0.78% of 290,000 active. IEC-6 cytotoxicity, luminescence viability;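 further: 0% = plate median of test compound wells and 100% = cytotoxic reference compound wells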
APP 5UTR inh – APP translation inhibition | SH-SY5Y APP 5'UTR-luciferase reporter, luminescence | inhibition, % at 2 µM | 0.82% of 190,000 active | AID 1285;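 active means inhibition above a set limit, derived from the sample mean plus 3 SD, cut at about 45% in these data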
BaF3 parental – reduces parental Ba/F3 cell viability, JAK2V617F counter-screen; inhibition, % at 5.6 µM; 1.1% of 220,000 active; CellTiter-Glo ATP luminescence; AID 1486;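 active means inhibition above a per-campaign cutoff, the mean inhibition of all tested compounds plus 3 SD, cut at about 27% in these data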;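 further: 0% = DMSO wells and 100% = JAK Inhibitor I control wells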
Ba/F3 V617F tox – reduce viability of Ba/F3 cells dependent on JAK2V617F. Ba/F3 EpoR-JAK2V617F viability, ATP luminescence. inhibition, % at 5.6 µM. 1.1% of 220,000 active. AID 1446;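 active means inhibition above the campaign mean plus 3 SD over all tested compounds, cut at about 24% in these data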;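 further: cytokine-independent growth of Ba/F3 cells driven by EpoR plus mutant JAK2; 0% = DMSO-treated cells and 100% = JAK inhibitor I control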
aSyn 5UTR inh – 5' untranslated region of α-synuclein, MLPCN primary screen; alpha-synuclein 5'UTR reporter, inhibitor activity; inhibition, % (tested at 7.5 µM); 0.82% of 300,000 active; in the data active means inhibition above about 60%;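 further: H4 neuroglioblastoma cells stably carrying SNCA 5'UTR luciferase fusion; 0% = DMSO wells and 100% = positive control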
KLF5 inhibitor – kruppel-like factor 5 inhibition | DLD-1 KLF5 promoter-luciferase reporter, luminescence | inhibition, % at 5 µM | 0.23% of 290,000 active | AID 1700;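 active means inhibition above a per-plate limit of that plate's mean compound inhibition plus 3 SD, cut at about 60% in these data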;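 further: 0% = DMSO wells and 100% = LY294002 at 200 µM; higher means less KLF5 promoter-driven luciferase light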
IEC-6 tox confirm – IEC-6 cytotoxicity, confirmation assay; 63% of 1,900 active; IEC-6 rat intestinal epithelial viability, luminescence; AID 1907; inhibition, % at 5 µM; shares compounds with IEC-6 tox;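 further: 0% = vehicle and 100% = reference cytotoxic drug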
Starred values were filed as active, the others as inactive; ? = inconclusive; . = not tested or not shown. This is a sample that favours compounds with a hit; in the whole collection about 2.2% have one here. Unless noted, no stated cut-off is given here; in the data, active means inhibition above about 22%; inactive means the rest.

SMILES | IEC-6 tox | APP 5UTR inh | BaF3 parental | Ba/F3 V617F tox | aSyn 5UTR inh | KLF5 inhibitor | IEC-6 tox confirm
CC(C)(C)C(=O)/C(=C/c1ccc(Cl)cc1)n1cncn1 | 29* | . | . | . | -173 | 19 | 19
Cc1ccc(C(=O)Nc2cccc(C(F)(F)F)c2)cc1Nc1cncnc1 | -4 | . | . | . | -11 | 0 | .
COc1ccccc1C1c2ccc3ccccc3c2Oc2ncn(CCN(C)C)c(=N)c21 (configuration not stated) | 15 | . | . | . | -11 | -14 | .
Cc1cc(NC(=O)CSc2nc3ccccc3c(=O)n2C2CCCC2)no1 | 63* | -9 | 8 | 13 | 86* | 31 | 56*
CCOC(=O)c1sc(N)c(C(=O)Nc2ccccc2OC)c1C | 38* | 47* | 36* | 40* | 30 | 12 | 46*
CCN(C(=O)c1ccc(S(=O)(=O)N2CCCC2)cc1)C1CCS(=O)(=O)C1 (configuration not stated) | . | . | . | . | 4 | . | .
CCCCc1nnc(NC(=O)c2ccc3c(=O)n4c(nc3c2)CCC4)s1 | . | . | . | . | 2 | . | .
COc1ccc(CC(=O)Nc2cccc3c2CCCC3)cc1 | 4 | . | . | . | 8 | -3 | .
Cc1[nH]nc(Nc2ccc(Br)cc2)c1[N+](=O)[O-] | 35* | . | 5 | 1 | -164 | -137 | 18
COc1ccc(Cl)cc1NC(=O)C1CCCN(c2ncnc3c2nc2n3CCCCC2)C1 (configuration not stated) | 4 | . | . | . | 0 | -10 | .
Cc1ccc(NC(=O)c2nc(S(=O)(=O)Cc3ccccc3C)ncc2Cl)cc1C | 31* | . | . | . | 39 | 6 | 16
CC(C)c1ccc2c(c1)[C@H]1OCC[C@H]1[C@@H](c1cccs1)N2 | 26* | 86* | 54* | 41* | 14 | 8 | 66*
O=C(Nc1cccc(NC(=O)c2ccc([N+](=O)[O-])o2)c1)c1ccco1 | 99* | . | . | . | -66 | -9 | 35*
CC(=O)/C(C#N)=C1\NC(=O)C(Cc2ccccc2Cl)S1 (configuration not stated) | 78* | 4 | 5 | 4 | -48 | 21 | 60*
O=C(NNC(=O)c1ccc(O)cc1O)c1ccc(-c2ccccc2)cc1 | 24* | . | . | . | -5 | -5 | 1
Cc1ccc(C)c(NC(=O)Cn2nnc(C(=O)NCc3ccco3)c2N)c1 | 24* | . | . | . | -2 | 41 | 18
OCCNc1ncnc2c1cnn2Cc1ccccc1 | -2 | . | . | . | -3 | -27 | .
COCCN(Cc1ccc(C)c(Br)c1)C(=O)Cn1cnc(S(=O)(=O)N2CCCC2)c1 | 3 | . | . | . | -3 | -18 | .
O=c1[nH]c(=O)n([C@H]2C[C@H](O)[C@@H](CO)O2)cc1C(F)(F)F | 85* | 59* | 88* | 96* | 77* | 7 | 80*
CCN1CCN(c2nc(Nc3cccc(OC)c3)nc(N)c2[N+](=O)[O-])CC1 | 24* | . | . | . | -86 | 13 | 8
COc1ccc(-n2cc(-c3ccccc3)[nH]c2=S)c(OC)c1 | 26* | . | . | . | -75 | 3 | 4
CC(=O)/C(C#N)=C1\NC(=O)C(Cc2ccc(C)c(C)c2)S1 (configuration not stated) | 78* | -30 | 5 | -2 | 5 | 29 | 50*
CCOc1ccc(C(C)=O)cc1N1C(=O)C2C3C=CC(O3)C2C1=O (configuration not stated) | 22* | 18 | 28* | 11 | 0 | -21 | 1
CCCNC(=O)CSCc1nc(-c2ccc(SC)cc2)oc1C | 1 | -8 | 6 | 6 | -31 | -28 | .
COc1ccc(OC)c2c1sc(=NC(=O)C1COc3ccccc3O1)n2C (configuration not stated) | -4 | . | 2 | -1 | -128 | -29 | .
SMILES | IEC-6 tox | APP 5UTR inh | BaF3 parental | Ba/F3 V617F tox | aSyn 5UTR inh | KLF5 inhibitor | IEC-6 tox confirm
COc1ccc(Nc2nc(-c3sc(C)nc3C)cs2)c(OC)c1 | 60* | . | . | . | -124 | 12 | 40*
CC(C)(C)c1ccc(C(=O)NCCCNC(=O)c2ccccn2)cc1 | 8 | . | . | . | -17 | 4 | .
CC(=O)N1CCOc2ccc(S(=O)(=O)N3CCN(c4cc(C)ccc4C)CC3)cc21 | 6 | . | . | . | 12 | -9 | .
CC(=O)C1=C(C)NC(SCC(N)=O)=C(C#N)C1CC(C)C (configuration not stated) | 3 | -33 | 0 | -2 | 1 | -9 | .
S=C(NCCN1CCOCC1)N/N=C/c1cccs1 | 30* | . | . | . | 7 | -45 | -15
Cc1ccc(C)c(NC(=O)c2cc([N+](=O)[O-])cc([N+](=O)[O-])c2)c1 | 9 | . | . | . | 7 | -12 | .
COc1cc(C(=S)N2CCN(c3cccc(Cl)c3)CC2)ccc1O | 28* | 6 | 9 | 3 | 5 | 9 | 14
CCN1/C(=C/c2ccc3cc(C)cc(C)c3[n+]2CC)Sc2cc(C)ccc21 | 43* | 61* | 86* | 101* | . | 16 | 37*
COc1ccc(-c2csc(/C(C#N)=C/Nc3cc4oc5ccccc5c4cc3OC)n2)cc1 | 1 | 12 | 3 | -1 | ? | 9 | .
COC(=O)c1cccc(Cn2nnc3ccccc3c2=O)c1 | 0 | -5 | -2 | -3 | 12 | -13 | .
